# High-throughput results (PubChem BioAssay)
# This is a sample that favours compounds with a hit; in the whole collection about 3.3% have one here.
# PI5P4K alpha inh: qHTS for Inhibitors of phosphatidylinositol 5-phosphate 4-kinase (PI5P4K). max response, %. 330,000 tested, 1.2% active. PI5P4Kalpha enzyme, ADP-Glo luminescence, 60 min; stronger effect = lower value; active = max response of -50% or lower; inconclusive = between -30% and -50%; inactive = -30% or higher; also: value at the top dose of about 77 µM
#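 Compounds were pin-transferred onto PI5P4Kalpha and substrate in HEPES pH 7.4 buffer with EGTA, CHAPS and 5% DMSO. ATP (5 microM final) started the reaction, which ran 60 minutes at room temperature before ADP-Glo detection.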
# PI4K2A block: qHTS for small molecular inhibitors of PI4K2A | activity change, negative = inhibition, % at 76.9 µM | AID 1346378, 2018 | purified PI4K2A, ADP-Glo luminescence, 1 h; stronger effect = lower value | Phosphatidylinositol 4-kinase type 2-alpha (Homo sapiens), Q9BTU6 | 420,000 tested, 0.13% active; in the data active = activity change below about -50%; inconclusive = mostly about -30% to -49%
#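 Compounds are screened against recombinant PI4K2A using PI as substrate and ATP, the latter dispensed at 300 microM. Reactions run one hour at ambient temperature before ADP-Glo detection; full inhibition defined by wells lacking enzyme.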
# DRD3 antagonist: qHTS of D3 Dopamine Receptor Antagonist: qHTS | 360,000 tested, 2.5% active | D3R cells, DiscoveRx beta-arrestin luminescence, antagonist mode; stronger effect = lower value | max response, negative = inhibition, %; in the data active = max response below about -50%; inconclusive = no clear call, values can overlap the other calls
# Target sequence (P35462 whole entry, looked up): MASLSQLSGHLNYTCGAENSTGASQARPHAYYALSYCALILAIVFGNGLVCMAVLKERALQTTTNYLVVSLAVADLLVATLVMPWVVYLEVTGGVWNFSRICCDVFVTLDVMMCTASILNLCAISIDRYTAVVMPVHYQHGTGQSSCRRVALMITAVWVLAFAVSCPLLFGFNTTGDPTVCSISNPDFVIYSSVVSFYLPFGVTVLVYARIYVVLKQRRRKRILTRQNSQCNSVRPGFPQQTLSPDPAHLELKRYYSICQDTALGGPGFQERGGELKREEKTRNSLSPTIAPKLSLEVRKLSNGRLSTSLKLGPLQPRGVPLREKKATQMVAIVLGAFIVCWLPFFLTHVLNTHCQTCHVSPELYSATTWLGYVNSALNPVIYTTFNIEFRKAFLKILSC
#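 Cells plated overnight at 1500 cells/well, then exposed to library compounds with dopamine controls for 90 minutes at 37 degrees C. DiscoveRx reagent added for 30–60 minutes at room temperature; luminescence read, quantitative HTS format.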
# D3 ag: qHTS of D3 Dopamine Receptor Agonist: qHTS | D3R DiscoveRx beta-arrestin cells, luminescence, 90 min | max activation, % | 410,000 tested, 0.58% active | AID 652048, 2013; in the data active = max activation above about 30%
#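 Agonist-mode cell screen: cells plated at 1500/well and incubated overnight at 37 °C, then exposed to library compounds for 90 min at 37 °C. Detection reagent was added for 30–60 min at room temperature, and luminescence was read.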
# LDHA inh: qHTS assay for inhibitors of human lactate dehydrogenase; activity change, % (values are at about 110 or 230 µM); purified LDHA, NADH/diaphorase-resazurin fluorescence; stronger effect = lower value; AID 1347041, 2019; 480,000 tested, 0.15% active; L-lactate dehydrogenase A chain (Homo sapiens), P00338; in the data active = activity change below about -30%; inconclusive = mostly about -25% to -30%
#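 Resorufin fluorescence (ex540/em590), read at 0 and 20 min after diaphorase/resazurin addition, reports the NADH left after a 5 min room-temperature reaction of 2 nM human LDH5 with 0.06 mM NADH and 0.2 mM pyruvate.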
# Numbers stand for hits; n = inactive; u = inconclusive; x = no result given; ! = a repeat was not active.
SMILES,PI5P4K alpha inh,PI4K2A block,DRD3 antagonist,D3 ag,LDHA inh
O=C(CCc1ccccc1)N[C@H]1[C@@H](OC(=O)c2ccc([N+](=O)[O-])cc2)CCC[C@]12C(=O)N(Cc1ccccc1)c1ccccc12,x,n,x,x,x
CCCc1nnc(NC(=O)c2nc(S(=O)(=O)Cc3cccc(C)c3)ncc2Cl)s1,n,n,-68,n,n
COc1cc(CN2CCc3ccccc3C2)ccc1O,n,n,-90.2,n,n
O=c1[nH]c2cc3c(cc2cc1CN(Cc1cccnc1)Cc1nnnn1Cc1ccco1)OCCO3,x,n,n,n,n
CCCCC(c1nnnn1C1CCCC1)N1CCN(C2CCCCC2)CC1 (configuration not stated),n,n,-60,n,n
COc1ccc(-c2cc(C(=O)NCCc3ccccc3)c3c(-c4ccccc4)[nH]nc3n2)cc1OC,x,n,x,n,n
COc1ccc(-c2cc(C(=O)O)[nH]n2)cc1OC,n,-73,n,n,n
COc1cc(/C=C/C(=O)O)cc(S(=O)(=O)Nc2ccc3c(c2)OCO3)c1OC,-53,n,n,n,n
Cc1cccc2c(N)ccnc12,x,x,x,x,n
CCN(CC)CCNC(=O)c1ccc(Cn2c(SCc3ccccc3)nc3ccncc32)cc1,x,x,x,x,n
O=C(NCC1CCN(Cc2cccc(Cl)c2)CC1)Nc1ccc(Cl)cc1,n,n,-61,n,n
CCC(Sc1ccc2nnc(-c3ccc(F)cc3)n2n1)C(=O)OC (configuration not stated),x,n,-75,n,n
CN(C)c1ccc(C(=O)NC2CCCCN(Cc3cccc(Cl)c3)C2=O)cc1 (configuration not stated),x,n,x,x,x
Cc1ccc(/C=C/C(=O)O)cc1S(=O)(=O)Nc1ccccc1C(=O)O,-53.3,n,n,n,n
Cn1c(C(=O)N2CCC(C(N)=O)CC2)cc2ccccc21,x,x,x,x,n
O=C(Nc1ccccc1-c1nc(Cc2ccccc2)no1)c1cccs1,x,x,x,x,n
CSc1ccc(/C=C/c2ccc3cccc(O)c3n2)cc1,n,n,-58,n,n
O=c1c(C(c2ccc(O)cc2)c2c(O)nc3n(c2=O)CCS3)c(O)nc2n1CCS2,-59,u,n,n,n
Clc1c(-c2nnc3n2CCC3)sc2ccccc12,n,n,n,n,n
COCCCN1CCN(C2Cc3ccccc3Sc3ccc(Cl)cc32)CC1 (configuration not stated),n,n,-96.5,n,n
NC(=O)CC(CC(=O)OCc1ccccc1)c1ccccc1 (configuration not stated),n,n,n,n,n
C=CCNc1nc(NCCOc2ccccc2Cl)c2sc(-c3ccccc3)cc2n1,x,n,-67,n,n
CCS(=O)(=O)c1ncc(Cl)c(C(=O)Nc2ccc(S(=O)(=O)N(C)c3ccccc3)cc2)n1,n,n,u,n,n
COc1ccc(-c2cc3nc(C)n(N)c(=O)c3s2)cc1,-53.1,-86.6,n,n,n
COc1cc(/C=C2\SC(=S)N(NS(=O)(=O)c3ccc(C)cc3)C2=O)ccc1O,-68,n,u,n,n
SMILES,PI5P4K alpha inh,PI4K2A block,DRD3 antagonist,D3 ag,LDHA inh
COc1cccc(/C=C/c2nc3cc(Cl)ccc3o2)c1,x,x,x,x,n
Cc1c(-n2nnnc2SC(C(=O)N2CCCCC2)c2ccccc2)c(=O)n(-c2ccccc2)n1C (configuration not stated),x,x,x,x,n
COc1ccc(C(=O)OCc2c(-c3ccccc3)ncc3ccccc23)cc1,n,n,-50,n,n
Cc1cccc(Nc2nnc(SC/C(O)=C(\C#N)c3nc4ccccc4[nH]3)s2)c1,-54.1,n,n,n,n
O=C(NCCc1ccccc1)c1c(O)c2cccc3c2n(c1=O)CC3,n,n,n,n,n
O=C(CN1/C(=C(/O)c2ccccc2)C(=O)c2ccccc2S1(=O)=O)c1ccccc1,n,n,-88.2,n,n
Nc1nc(SCc2nnc(-c3ccccc3)o2)n[nH]1,x,x,x,x,n
CCOC(=O)[C@@]12CCCC=C1N(CCc1ccc(Cl)cc1)C(=O)[C@H]2CC(=O)NCC12CC3CC(CC(C3)C1)C2,x,n,x,x,x
C=CCn1nc(-c2ccccc2)cc1C(=O)OCC,n,n,n,40,n
COc1nccnc1NS(=O)(=O)c1ccc(N=Cc2c(C)[nH]n(-c3ccc(C)c(C)c3)c2=O)cc1,x,n,-59.7,n,n
C/C=C/COC(=O)c1[nH]c2c(c1C)C(=O)CC(c1ccco1)C2 (configuration not stated),n,n,n,n,n
Cc1nnc(NC(=O)c2nc(S(=O)(=O)Cc3ccccc3)ncc2Cl)s1,n,n,n,n,n
Nc1ccn(CC(=O)NCCNc2ccc([N+](=O)[O-])cn2)c(=O)n1,n,n,n,98,n
N#Cc1ncn(Cc2coc(-c3cccc(Cl)c3)n2)n1,x,x,x,x,n
CCOc1ccccc1-c1nc(-c2ccc(NC(=O)c3ccc(Br)o3)cc2)no1,n,n,n,57,n
Cc1cccc(N2CCN(C(=O)c3cn(CC(C)C)c(=O)c4c3c3ccccc3n4C)CC2)c1C,x,n,x,30,n
O=C1NC(=S)S/C1=C\C=C\c1ccc([N+](=O)[O-])o1,-96,n,u,n,n
Cc1cc(-c2csc(NC(=O)c3ccc(C#N)cc3)n2)c(C)n1Cc1ccco1,-62,u,n,n,n
COc1ccc(OC)c2c1C(=O)C(Cl)=C(Cl)C2=O,-101.8,n,-126.5,n,n
Cc1ccc(OCCCC(=O)NCc2ccco2)cc1,x,n,n,n,n
CC1(C(=O)NS(=O)(=O)c2ccccc2OC(F)(F)F)CCN1C(=O)c1ccco1 (configuration not stated),n,n,-59.7,n,n
CCOC1=CC2=C(C(=O)C(Cl)=CC2=O)[C@@H]2CN(S(=O)(=O)c3ccc(C)cc3)[C@@H](c3ccccc3)[C@H]12,-107,n,n,n,n
CC(=O)c1ccc(N2CCN(S(=O)(=O)c3cc4[nH]c(=O)c(=O)[nH]c4cc3C)CC2)cc1,n,n,n,n,-30!
CCOc1cc(C(=O)NC2(C(=O)OC)CCCCC2)ccc1OC,x,x,x,x,n
S=C1SCN(Cc2ccccc2)CN1Cc1ccccc1,n,n,n,n,n
SMILES,PI5P4K alpha inh,PI4K2A block,DRD3 antagonist,D3 ag,LDHA inh
CC(C)NCCOCCOc1ccccc1,x,x,x,x,n
CC(OC(=O)C1=Cc2ccccc2OC1)C(=O)NCC1CCCO1 (configuration not stated),-63,n,n,n,n
Cc1nn(Cc2n[nH]c(=S)n2Cc2ccccc2)c(C)c1Cl,n,n,-87,n,n
C=CCN(C)CC#Cc1ccccc1C,x,n,x,x,x
CCc1nn2c(N)c(/C=C3\C=Nc4ccccc43)c(=O)nc2s1,n,n,-50!,n,n
O=C(Nc1ccccc1)c1cnc(-c2ccccc2)nc1-c1ccccc1,x,n,n,43,n
CN(C)C(CNc1ccc(S(C)(=O)=O)cc1[N+](=O)[O-])c1ccccc1 (configuration not stated),n,n,-64,n,n
CCOC(=O)C(=O)Nc1ccc(C(N)=O)cc1,x,x,x,x,n
COc1ccc(OCC(=O)Nc2c(C(=O)N3CCN(c4ccccc4)CC3)oc3ccccc23)cc1,x,n,x,88.8,n
CCCCCCCCc1nc(=S)[nH][nH]1,n,n,-67.4,n,n
